Sampled rows, rich in hits. Any-hit rate of the full collection: about 4.1%.
beta cell repl – inducers of beta-cell replication in MIN6 cells; MIN6 cells proliferation, ATPlite luminescence, 48 h; cells starved in 0.2% serum; 100% = growth in 10% serum; proliferation, % at 10 µM; 330,000 tested, 0.29% active; AID 2380;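 active means compounds whose signal lies at least 3.5 SD above the mean of all wells on their plate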;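 further: 0% = DMSO-treated cells in low-serum medium and 100% = 10% serum control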
NR3A LBD binder – modulators (binders) of human NR3A ligand-binding domain. AID 1259313. NR3A LBD differential scanning fluorimetry, Tm shift; 0% = protein alone, 100% = glycine-bound protein. Tm shift relative to glycine control, % at 25 µM. 340,000 tested, 2.5% active;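 active means melting temperature shift of at least 10% of the positive control shift, at one fixed dose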
pCIP destab – compounds decreasing mouse p/CIP protein stability; Q05BA5; F442A p/CIP-EGFP cells, EGFP fluorescence, 16 h; decrease of EGFP signal, % at 10 µM; 290,000 tested, 0.01% active;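 active means EGFP signal decrease of at least 30% at 10 µM or well 3 SD below plate mean, unless failing retest; inactive means the rest, including hits failing retest or dose response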
FAS-TE inh – inhibitors of human fatty acid synthase thioesterase domain; 360,000 tested, 0.67% active; recombinant FAS-TE, OMFH fluorogenic substrate, fluorescence endpoint; P49327; inhibition, % at 15 µM;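 active means compounds whose normalised, plate-corrected inhibition of enzyme fluorescence in the single-dose primary screen is 50% or more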;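 further: 0% = DMSO with enzyme and 100% = substrate without enzyme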
MPTP inh – permeability transition pore inhibition; isolated mouse mitochondria, Ca2+ swelling absorbance, 30 min; inhibition, % at 10 µM; 360,000 tested, 1.4% active;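 active means inhibition of 50% or more, scaled per plate between neutral and stimulator controls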;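 further: 0% = DMSO wells given calcium and 100% = 1 mM EGTA wells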
* = called active by the depositor; nt = no result given.

SMILES	beta cell repl	NR3A LBD binder	pCIP destab	FAS-TE inh	MPTP inh
CC(=O)N1CCc2c(sc(NC(=O)c3ccc(S(=O)(=O)N(C)CC4CCCO4)cc3)c2C(N)=O)C1 (stereo unspecified)	nt	nt	nt	-5.1	0.4
Cc1ccc(CNC(=S)Nc2ccc(OC(F)F)cc2C)cc1	-5.5	-3.0	-6.4	11.7	8.7
Cc1ccc(/C=N/NS(=O)(=O)c2ccccc2)o1	0.0	21.3*	0.7	-9.5	11.6
CCCCn1c(N)c(-c2nc3ccccc3o2)c2c([N+](=O)[O-])nn(C)c(=O)c21	1.3	-0.9	-35.1	1.0	1.4
O=C(COC(=O)c1cc(NS(=O)(=O)c2cccs2)ccc1O)Nc1cc(Cl)ccc1Cl	1.2	30.2*	-12.9	7.5	7.4
COc1cc(C(=O)NCc2ccc(C)cc2)ccc1OC(F)F	0.0	11.5*	0.6	1.7	1.4
COC(=O)[C@]12CCCCC=C1N(Cc1ccco1)C(=O)[C@H](CC(=O)NCc1ccc(OC)c(OC)c1)C2	nt	nt	nt	-4.7	-0.5
Cc1ccc(NS(=O)(=O)c2ccc(N3CCN(c4ccc(O)cc4)CC3)c([N+](=O)[O-])c2)c(C)c1	0.0	17.2*	-19.9	9.3	4.4
Cc1ncc([N+](=O)[O-])n1CCOC(=O)Nc1ccc(Cl)c(Cl)c1	-2.1	-14.5	-4.2	14.6	16.8
C=CC(C)(C)O[C@@H]1O[C@H](CO)[C@@H](O)[C@H](O)[C@H]1O	-0.6	0.3	nt	-15.5	-1.4
O=C1OCCN1C(=O)[C@H]1[C@H](c2ccc(F)cc2)C(c2ccccc2)=NN1c1ccccc1	nt	-5.1	nt	30.9	2.5
CN(C)CCCN(C(=O)c1ccc2c(c1)OCCO2)c1nc2cc3c(cc2s1)OCO3	-1.5	0.7	-11.1	-3.8	-1.1
CNCC(=O)Nc1c(C)n[nH]c1C	0.0	13.7*	3.7	-9.3	2.7
COc1ccc(-c2cn[nH]c2-c2ccc(OCc3ccc([N+](=O)[O-])cc3)cc2O)cc1	0.0	30.4*	-9.2	-4.9	11.0
NS(=O)(=O)c1ccc(NC(=O)Nc2ccc(C(F)(F)F)cc2)cc1	-1.8	19.6*	-1.1	23.1	20.4
Cn1c(SCC(=O)NC2(C#N)CCCCC2)nnc1-c1cccnc1	-1.0	17.4*	-10.1	-6.9	0.5
N#Cc1cc(Oc2ccc3ccccc3c2)c(-n2nnc3ccccc32)cc1C#N	-2.6	12.7*	-5.7	43.2	-0.6
COc1ccc(Nc2cc(C)c3cc([N+](=O)[O-])ccc3n2)cc1	-5.3	27.9*	-11.3	16.5	4.5
CC(C)[C@H](NC(=O)c1cccc(S(=O)(=O)N2CCOCC2)c1)C(=O)OCC(=O)Nc1cccc(Br)c1	nt	-2.5	nt	21.8	-0.6
O=C(Nn1c(O)c(C=C2N=c3ccccc3=N2)sc1=S)c1cccc(Cl)c1	-4.4	28.9*	-0.5	0.9	1.3
COc1cccc(NC(=O)c2ccc(C(=O)c3ccccc3)o2)c1	-1.7	-13.7	-7.6	13.6	0.5
NC(Cc1ccc(Cl)cc1)c1csc(NC(=O)Nc2ccccc2-c2ccccc2)n1 (stereo unspecified)	nt	nt	nt	-7.6	4.1
NS(=O)(=O)c1ccc(CCNC(=O)c2cc(-c3cc(Cl)ccc3O)n[nH]2)cc1	-3.3	25.0*	-11.1	-2.4	7.0
COc1ccc(C2C(C#N)=C(C)NC3=C2C(=O)c2ccccc23)cc1 (stereo unspecified)	-3.1	-5.0	-2.7	23.3	0.7
COc1ccc2nc(C)cc(SCC(=O)N/N=C/c3ccc(O)cc3O)c2c1	-4.9	24.6*	-2.0	-4.6	4.3
SMILES	beta cell repl	NR3A LBD binder	pCIP destab	FAS-TE inh	MPTP inh
CC(C)C[C@H]1CN=C(Nc2ccccc2)N1CC1CCC(C)CC1 (stereo partly specified)	-5.9	-0.5	-13.0	-32.1	1.9
Cn1c(=O)c2[nH]c(Cc3cccc(O)c3)nc2n(C)c1=O	nt	-2.1	nt	-5.8	-0.4
COc1ccc(/C=N/Nc2nc3ccccc3o2)cc1O	-3.1	-3.6	4.9	-3.4	-1.1
CCO[C@H]1OC(C(=O)O)=C[C@@H](c2ccccc2)[C@@H]1CCCO	-5.5	1.9	nt	-6.7	-0.6
O=C(N/N=C/c1ccccc1O)c1ccncc1	1.6	20.9*	nt	0.6	-2.7
COc1ccc(C(=O)O/N=C(\N)c2ccccc2)cc1OC	-6.3	-3.7	5.7	0.4	-0.3
COc1ccccc1[C@@H]1C(c2ccc(F)cc2)=NN(c2ccccc2)[C@H]1C(=O)N1CCOC1=O	-4.8	-0.6	-1.5	83.9*	1.9
CCOC(=O)c1[nH]ncc1CN1CCCC(C(=O)c2ccc(C(C)(C)C)cc2)C1 (stereo unspecified)	-2.0	-9.2	-13.4	6.4	2.0
Fc1ccc(Nc2ccnc(Nc3ccc(F)cc3)n2)cc1	-4.7	55.4*	9.2	25.2	40.6

Screens deposited in PubChem BioAssay by Sanford-Burnham Center for Chemical Genomics.
